Reference: ChEMBL document CHEMBL4888484, “Replenishing the malaria drug discovery pipeline: Screening and hit evaluation of the MMV Hit Generation Library 1 (HGL1) against asexual blood stage Plasmodium falciparum ,using a nano luciferase reporter read-out” (2022)
Hit rate of the full screen: of about 150,000 compounds, about 540 (0.36%) showed an effect of 50% or more. Shown is part of a subset that was picked to be rich in strong results.

System: Plasmodium falciparum
Assay: Primary screen in NF54 nanoGlo assay, in single point, at 2uM, 72h; a lower Z score goes with more inhibition
Format: functional, Erythrocyte
Conditions: timepoint 72 hour

Compound	% Inhibition [%]	Z score
O=c1nc2n(nc1-c1ccc(F)cc1)C1(CCCC1)Nc1ccccc1-2	-9	0.98
COC[C@H]1CCCN1C[C@@H]1OC[C@H](NC(=O)c2ccc(C#N)cc2)[C@H]1O	9	-1.07
C#CCNC(=O)c1ccc(N[C@@H](C)COC)nc1	-9	1.46
CC(C)c1nccn1CCC(=O)N1CC[C@H](N)C1	6	-0.94
CCOC1CC(NCc2c[nH]nc2-c2cccnc2)C12CCC2 (centres undefined)	-10	1.18
CC(=O)N1CCC(C(NC(=O)c2cccs2)C(=O)N2CCCCC2C)CC1 (centres undefined)	4	-0.78
Nc1c(Br)cc2oc(-c3ccc4ccccc4c3)nc2c1Br	36	-1.3
O=C1NCCN1CCN1CCc2[nH]ncc2C1	-10	1.34
Cn1cccc1-c1nc2cc(N)ccc2[nH]1	-3	0.34
O=C(c1ccc(F)cc1)N1CCC(N2CCS(=O)(=O)CC2)CC1	-12	1.04
CCn1ncnc1CNC1CC(c2ccc(Br)cc2)C1 (centres undefined)	-13	1.96
Cn1c(Cc2n[n+]3c(-c4ccccc4)cc(-c4ccccc4)nc3n2C)n[n+]2c(-c3ccccc3)cc(-c3ccccc3)nc12	95	-10.43
O=C(NC[C@H](O)c1cccnc1)c1ncoc1C1CC1	-7	0.94
O=C(N[C@@H]1C[C@H]1C1CCCCC1)N1CCC(N2CCCCC2)C1 (some centres undefined)	-9	1.45
CCN(CC)c1ncc(CN2CC[C@H](NS(C)(=O)=O)C2)s1	-14	1.85
CC(C)NC(=O)CN(C)CC(=O)Nc1cc(C2CCCC2)nn1-c1ccccc1	1	-0.16
CCOC(=O)Nc1nc(C)c(-c2nc3ccccc3c(=O)n2-c2ccc(OC)cc2)s1	37	0.52
Cc1ccc(-c2cc(C(=O)NC3CC3)nn2C)cc1	-10	1.31
Cc1cc(C)cc(-c2cc3nc(C)cc(N4CCC(C(=O)NCc5cccc(F)c5)CC4)n3n2)c1	75	-14.36
Nc1c2c(nc3c1cnn3-c1cc(F)cc(F)c1)CCCC2=O	-9	1.23
O=C(N[C@H](c1ccccc1F)C1CCCC1)C1CCN(C(=O)c2ccco2)CC1	-9	0.87
Cc1cc(N(C)C)nc(NCCNC(=O)Nc2cccc(F)c2C)n1	20	-2.61
Cc1ccc(NC(=O)c2c(C)nc3sc(C(=O)NCc4ccccc4)c(N)c3c2-c2ccccc2Cl)c(C)c1	90	-8.85
Cc1cc(C)c(NC(=O)OCc2cccc3cccnc23)c(C)c1	88	-13.23
COc1cc2ncc3c(-c4ccc(C)c(C)c4)n[nH]c3c2cc1OC	51	-4.04
COc1ccc(C(=O)N[C@H]2CCOC3(CCOCC3)C2)c(C)c1	0	0.06

Compound	% Inhibition [%]	Z score
O=C(c1cccc2cc[nH]c12)N1C[C@@H]2[C@H](C1)[C@H]1CC[C@@H]2O1	18	-1.92
Oc1ccc(-c2cc(O)cc(CC[C@H]3CCCCN3)c2)nc1	-14	1.77
O=C(N[C@@H](Cn1nccn1)c1ccccc1)c1cc(-c2ccccc2)n[nH]1	-4	0.69
COCCCNC(=O)c1cc(Br)ccc1Br	-3	0.44
CNC(=O)[C@@H]1C[C@H](Oc2ccccc2)CN1S(C)(=O)=O	-12	1.64
Cn1cnnc1N1CCN(C(=O)NC[C@]2(C)C[C@H]2c2ccccc2)CC1	-9	1.79
CCCc1cc(C(=O)N2C[C@@H]3CC[C@H]2CN(C(C)=O)C3)n(C)n1	3	-0.61
Cc1[nH]c2ncnc(NC(=O)c3cccc(S(=O)(=O)NC4CC4)c3)c2c1C	-21	3.01
CC(C)c1ccc2ncnc(N[C@H]3CCc4[nH]cnc4C3)c2c1	96	-17.94
O=C1N[C@@H](c2cccc(OCc3ccccc3)c2)Nc2c1sc(=S)n2-c1ccccc1	-12	1.31
COc1cc(C(=O)NCCNC(=O)c2cc(-c3ccccc3)nc3ccccc23)cc(OC)c1OC	-11	1.69
CCOCCC1CCN(C(=O)c2cccc(-n3cccn3)n2)CC1	-15	1.43
Cc1cc(-c2cncc(CN3CCCCC3)c2)ccc1F	50	-1.27
CC(c1ccccc1)N1C(=O)c2ccccc2C1c1c[nH]c2ccccc12 (centres undefined)	43	-5.38
CC(C)[C@H](NC(=O)Nc1cc(Cl)ccc1Cl)c1ncc[nH]1	-5	0.62
Cn1cnnc1[C@H]1CCCN(S(=O)(=O)N2CCCCC2)C1	-6	0.88
Cc1ccc(C(=O)Nc2c(C)nc(N3CCOCC3)nc2C)cc1C	13	-2.05
O=C(CCc1cc2n(n1)CCN(Cc1ccc3ccccc3n1)C2)NCCO	-16	2.81
O=C(CCN(CCc1ccccc1)c1nc(C2CC2)nc2ccccc12)Nc1ccccc1	0	-0.06
Cc1onc(-c2ccccc2Cl)c1C(=O)NCC1(c2ccc(F)cc2)CCOCC1	-13	2.28
COc1ccc(NCC(=O)Nc2cc(C(F)(F)F)cc(NC(=O)CNc3ccc(OC)cc3)c2Cl)cc1	-10	1.34
O=C(NCCCn1ccnc1)[C@@H]1Cc2c(ccc3ccccc23)O1	4	-0.47
CC(=O)[C@H](C)n1nc(C2CC2)ccc1=O	-17	2.21
Cc1ccc(NC(=O)c2cccc(F)c2)c(-c2nc3ccccc3nc2O)c1	-15	1.64
Cc1ccc[n+](Cc2ccc3ccccc3n2)c1	59	-7.89
CC[C@H](C)NC(=O)c1sc2nc(C)c(C(=O)Nc3ccc(C)cc3C)c(-c3cccs3)c2c1N	17	-2.61

Compound	% Inhibition [%]	Z score
COc1ccc(-c2cc3nc(C)cc(N4CCC(C(=O)NCc5ccccc5)CC4)n3n2)cc1	4	-0.42
CC1CC(C(=O)NCC2CCCCC2)c2ccccc2N1 (centres undefined)	3	-0.43
CO[C@H]1CN(C2CCN(C(=O)CCc3c[nH]c4ccccc34)CC2)C12CCOCC2	-2	0.27
CCOC(=O)c1c(CN2CCCC2)n(C)c2cc(-c3cccnc3)c(O)c(Cn3ccnc3)c12	58	-10.36
CCN1CCC(N(C)C(=O)Cc2csc(-c3cccnc3)n2)CC1	61	0.93
Cc1c2c(=O)n(-c3nc4ccccc4s3)n(Cc3ccc(F)cc3)c2cc(=O)n1CCCN1CCOCC1	32	-3.58
NC(=O)Cc1ccc(Cl)cc1Cl	-10	1.37
C[n+]1cnc(-c2ccccc2)cc1-c1ccccc1	1	-0.07
CCN1C(=O)c2ccccc2N2C(=O)CC[C@@]12C(=O)Nc1cccc(OC)c1	92	-11.06
CN(C)Cc1ccc(O)c(CCc2ccccc2)n1	64	-4.36
COc1ccc(CCNC(=O)N2CC=C(C(F)(F)F)CC2)cc1F	6	-1.17
COc1ccc(C(=O)CN2C=CCC=C2c2nc(-c3ccc(Cl)cc3)cs2)cc1	75	-6.73
CCOC(=O)c1c(-c2ccccc2)n(C)c2cc(-c3cccnc3)c(O)cc12	9	-1.7
Cn1nc(N2CC[C@H](NC(=O)C3CCCCC3)C2)ccc1=O	-6	0.81
CCOc1ccc(C2c3[nH]c4ccccc4c3C[C@H]3C(=O)N(C4CCN(Cc5ccccc5)CC4)CC(=O)N23)cc1OC (some centres undefined)	79	-7.03
Cc1c(NC[C@H](C)c2ccccc2)cnn1C	-3	0.4
COc1cccc(-c2nc(C)c(C(=O)NC[C@@H]3CCCN4CCCCC34)s2)c1 (some centres undefined)	-1	0.17
O=C(COC[C@H]1CCCCO1)NC(C1CC1)C1CC1	-8	1.05
CO[C@@H]1CO[C@H]2[C@@H]1OC[C@@H]2Nc1nccc(-c2ccc3c(c2)OCO3)n1	-2	0.19
O=C(CCC1CCCCC1)NC1CCN(c2cn[nH]c(=O)c2)CC1	-10	1.05
O=C(Cc1cccs1)N1CCC2(CCC(=O)N(CCc3cccnc3)C2)CC1	5	-1.07
CC[C@H](Oc1ccccc1C)c1nnc(C2(c3ccccc3)CC2)o1	-15	1.76
Cc1ccc(Oc2nc(N3CCOCC3)nc3c2CN(S(=O)(=O)c2cccc(Cl)c2)CC3)cc1	8	-1.2
Cc1ccc(C2=C[C@@H](c3ccc(Cl)cc3)n3nc(NC(=O)c4ccccc4)nc3N2)cc1	84	-8.34
CC[C@H]1CN2C=NC(N3CCN(C(=O)Cc4ccccc4)CC3)=CC2=N1	56	-2.27
